The assay has as its system HL-60(TB) leukemia. The assay can be described thus: NCI-60 one-dose screen, 48 h (100 = growth as untreated, 0 = no growth, -100 = all killed). To be noted: 10 µM unless noted.

Drawing on PubChem BioAssay (NCI), this text covers growth for 38 molecules.

Several values for one entry are separate records, joined by “and”; a condition that tells them apart may be missing. Equal entries are not always repeated. Compounds without any hit were thinned out: in the full panel of roughly 83,000, 20% have a hit.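 48-hour exposure, single concentration, 96-well plates; percent growth endpoint where 0 means no net growth. Active: below 10.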 Activity calls are given as the source filed them.

On to `Clc1cc(Cl)cc(N2N=C(c3cccc(Nc4ccncc4)c3)CC2c2ccc3c(c2)OCO3)c1` (stereo not drawn), for which the growth was 8.01% (active). For `CCOC(=O)c1c2ncccc2n2c(=O)n(-c3ccccc3C)nnc12`, the growth is 56.9% (inactive). With `ClCC(Cl)[C@@H]1CC2C=CC1C2` (stereo partly drawn) the figure was 104% (inactive); with `FC(F)(F)c1ccc2c(c1)N(CCCN1CCN(C3CC3)CC1)c1ccccc1S2`, 25.6% (inactive); with `COc1cc(C(=O)C[n+]2ccccc2)ccc1OC(C)=O`, 101% (inactive). With `COc1cc(-c2n/c(=C\c3c(O)[nH]c4ccc(Cl)cc34)cc3c2=Nc2ccccc2-3)ccc1F` the figure was 96.6% (inactive); with `CC1=C(/C=C/C(C)=C/C=C/C(C)=C/C(=O)O)C(C)(C)CCC1`, 79.2% (inactive) and 46.2% (inactive) and 67% (inactive); with `c1cc2ccc1CNCCN1CCNCc3ccc(cc3)Oc3ccc(cc3)CNCCN(CCNCc3ccc(cc3)O2)CCNCc2ccc(cc2)Oc2ccc(cc2)CNCC1`, -57.4% (active). Turning to `C[C@@H](CO)[C@@H]1CCC=C2CC[C@]3(C)[C@H](CC[C@@H]4[C@@]5(C)CCCNC(C)(C)[C@@H]5CC[C@]43C)[C@H]21`, the growth is -6.22% (active). Consider `COc1ccc(\C=N/N=C(N)/C(N)=N\N=C/c2ccc(OC)cc2)cc1`, for which the growth was 91.5% (inactive).

In the case of `COc1ccc(-c2nnc(SC/C(=N\O)c3ccccc3)o2)cc1`, the growth is 86.8% (inactive). The same measure for `Cc1cc(Cl)ccc1NC(=O)c1cc2ccccc2cc1O`: 1.45% (active); for `COc1ccc(/C=C2\N=C3SC=C(N)N3C2=O)cc1`: -40% (active). With `FC(F)(F)c1cc(CNc2ncc(Br)c(Cl)n2)cc(C(F)(F)F)c1` the figure was 101% (inactive).

For the molecule `COc1cc2c(Nc3ccc(Cl)c(Cl)c3F)ncnc2cc1OCC1C[C@@H]2CN(C)C[C@@H]2C1` (stereo partly drawn), the growth is -53.2% (active) and 41.1% (inactive). The same measure for `OCc1nnn(-c2ccccc2)c1CO`: 89.1% (inactive); for `Oc1c(Cl)cc(Cl)c2ccc(Cn3cc(-c4cc(C(F)(F)F)cc(C(F)(F)F)c4)nn3)nc12`: -13.7% (active); for `COc1ccc(-n2nnc(C(=O)NCCc3c[nH]c4ccc(F)cc34)c2C)cc1`: 86.9% (inactive). On to `O=S(=O)(NCCCNc1cc(-c2cn(-c3ccccc3)nc2-c2cccc(O)c2)ccn1)c1ccccc1`, for which the growth was 42.8% (inactive). Regarding `COc1cc2cc(COc3nccc(-c4ccc(Cl)cc4)n3)c(=O)[nH]c2cc1OC`, the growth is 70.2% (inactive). With `COc1ccc(S(=O)(=O)Nc2cc(/C=C\c3cc(OC)c(OC)c(OC)c3)cc(OC)c2OC)cc1` the figure was -42.1% (active); with `O=C(Nc1ccc(Cl)c(Cl)c1)Nc1ccccc1O`, 61.6% (inactive); with `O=C(CSc1nc2sc3c(c2c(=O)n1Cc1ccccc1)CCCC3)N1CCN(c2ccccc2)CC1`, 90.3% (inactive). The same measure for `COc1ccc(C(CC(=O)c2ccc3c(c2)OCO3)C(=O)O)cc1OC` (stereo not drawn): 101% (inactive) and 99.7% (inactive).

Consider `Clc1cccc(-c2cc(-c3ccc4c(c3)OCCO4)[nH]n2)c1`, for which the growth is 15.2% [25 µM] (inactive). The same measure for `O=C(Nc1cccc(C(F)(F)F)c1)Nc1cccc(C(F)(F)F)c1`: -27.8% (active); for `COc1ccc(/C=C/C(=O)c2cc(OC)c(OC)c(OC)c2)cc1OCc1cn(Cc2ccc(F)cc2)nn1`: 69.4% (inactive). With `c1ccc(CNc2nc(Nc3ccc(-c4nc5ccccc5[nH]4)cc3)c3cn[nH]c3n2)cc1` the figure was -4.71% (active). As for `Cc1ccc(S(=O)(=O)Nc2ccc(Cl)cc2)cc1`, the growth was 119% (inactive).

`CCC(=O)OCc1ccc(OC)cc1`: the growth was 97% (inactive).

As for `CCN(CC)CCCC(C)Nc1ccnc2cc(Oc3ccccc3)ccc12` (stereo not drawn), the growth is 69% (inactive) and 97.8% (inactive). The same measure for `Cc1nc2ncccc2nc1Nc1ccc(S(=O)(=O)Nc2ccccn2)cc1`: 100% (inactive).

For `C#Cc1cccc(Nc2ncnc3cc(OC)c(OCCCCCCC(=O)NO)cc23)c1`, the growth was 2.38% (active). The same measure for `COc1ccc(/C=C\c2nc3ccccc3s2)cc1OP(=O)(O)O`: -1.37% (active); for `Cc1c(O)c(N=Nc2ccc(C(=O)O)c(O)c2)c2ccccc2c1O`: 77.4% (inactive); for `COc1ccc2c(c1)sc1nc(-c3ccc(N(C)C)cc3)cn12`: 65.4% (inactive). As to `CC(C)(C)N1CCC1CN` (stereo not drawn), the growth was 125% (inactive). With `Cc1cc2c(F)c(Oc3ncnn4cc(OC[C@@H](C)OC(=O)[C@H](C)N)c(C)c34)ccc2[nH]1` the figure was 12.6% (inactive).
